# This is a sample that favours compounds with a hit; in the whole collection about 7.9% have one here.
# SW480 rereplic – DNA re-replication induction in SW480 cells. SW480 DNA re-replication, Hoechst DNA content imaging, 48 h. Potency, µM (highest dose often 46.1 µM), for inactives: top-dose re-replication activation, hits mostly activators. actives 1.8% (n = 340,000). AID 624297; further: % of control where 0% means no effect; nearly all actives have a fitted effect of over 55% in size
#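 First, 250 cells per well were seeded. Next, compound or vehicle (23 nL) was pinned in, plates sat 48 hr at 37 C. Finally Hoechst was added for 40 min before fluorescence scanning.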
# HT1080NT lethal – kills 2HG-producing HT-1080-NT fibrosarcoma cells | HT-1080-NT fibrosarcoma viability, CellTiter-Glo ATP luminescence, 48 h | Potency, µM (series often up to 46.1 µM), for the others: at the top dose activity, negative = less viability, hits mostly cytotoxic | actives 1.6% (n = 360,000);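 further: NT is the 2HG producing partner of a matched IDH1 knockdown line; 0% = DMSO-treated cells and -100% = media-only wells without cells; nearly all actives have a fitted effect of over 55% in size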
#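 Luminescent CellTiter-Glo readout after 48 hours of compound exposure at 37 degrees C defined viability of HT-1080-NT cells. Activity was normalized to DMSO wells and cell-free media wells; concentration-response curves were fitted and assigned curve classes.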
# MCF10A rereplic – DNA re-replication induction in MCF 10a cells. actives 2.9% (n = 350,000). Potency, µM (doses to about 46.1 µM), inactives show at the top dose activity, positive = re-replication, hits mostly activators. MCF 10A DNA re-replication, Hoechst nuclear intensity, 48 h; further: % of control where 0% means no effect; nearly all actives have a fitted effect of over 50% in size
# HT1080 IDH1KD tx – HT-1080 IDH1 knockdown cell toxicity (counter line); Potency, µM (doses to about 46.1 µM), for the others: at the highest dose activity, negative = toxicity, hits mostly cytotoxic; HT-1080 IDH1 knockdown viability, ATP luminescence, 48 h; AID 686971; actives 2% (n = 360,000);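 further: 0% = DMSO wells and -100% = cell-free medium wells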
#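 IDH1KD HT-1080 cells, 750/well, RPMI + 5% FBS; compound pinned after 2 h settling; 48 h, 37 °C; CellTiter-Glo luminescence; % activity normalised to DMSO and no-cell wells; curves fitted, classed by r2 and efficacy.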
# KB-3-1 cytotox – KB-3-1 parental cell cytotoxicity. KB-3-1 viability, CellTiter-Glo ATP luminescence, 72 h. Potency, µM (top dose mostly 46.1 µM), hits mostly cytotoxic. actives 1.4% (n = 400,000). AID 1347075; further: on the % scale 0 is the no-effect control and ±100 the full control effect; nearly all actives have a fitted effect of over 60% in size
#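 Cytotoxicity in the drug-sensitive parental line KB-3-1 was scored as loss of CellTiter-Glo luminescence following 72 h incubation with compound. Values come from curve fitting of normalized concentration-response data.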
# KB-V1 cytotox – kills drug-selected multidrug resistant KB-V1 cells. KB-V1 MDR cells viability, CellTiter-Glo, 72 h. AID 1347076. Potency, µM (top dose mostly 46.1 µM), hits mostly cytotoxic. actives 3.4% (n = 400,000); further: on the % scale 0 is the no-effect control and ±100 the full control effect; nearly all actives have a fitted effect of over 60% in size
#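 Drug-selected KB-V1 cells, grown in DMEM lacking phenol red with 10% FBS, receive compound titrations; after three days at 37 degrees C, surviving cell ATP is quantified by CellTiter-Glo luminescence and responses normalized and curve-fitted.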
# Starred values were filed as active, the others as inactive; i = inactive; ? = inconclusive; / = not tested or not shown; ! = repeats disagree; [ ] = remark or other dose. The call rests on the fitted dose curve; in most records, active means well fitted curve in the direction sought with a large enough effect; inconclusive means small, poorly fitted or top-dose-only effect, or another doubt; inactive means no such curve, though single readings can be large; an effect the other way counts as inactive or inconclusive. Potency means the concentration at half of the fitted maximal effect.
SMILES,SW480 rereplic,HT1080NT lethal,MCF10A rereplic,HT1080 IDH1KD tx,KB-3-1 cytotox,KB-V1 cytotox
Cc1ccc(-n2nnnc2-c2cnoc2-c2cccc(F)c2)cc1,0.8%,-11.8%,?,-12.4%,i,i
CCOc1ccc(C(=O)COC(=O)Cc2n[nH]c(=O)c3ccccc23)cc1,2.59µM*,6.51µM*,1.64µM*,5.17µM*,4.11µM*,4.61µM*
Cc1cnnc2ccccc12,/,/,/,/,i,i
CC1CCN(C(=O)CSc2nc3ccccc3c(=O)n2Cc2ccc3c(c2)OCO3)CC1,19.1%,?,?,-26.3%,?,4.61µM*
COc1ccccc1/C=C/C=N/Nc1cccc(C(=O)O)c1,7.2%,1.0%,20.6µM*,-0.5%,i,i
COc1ccc([N+](=O)[O-])cc1NC(=S)NC(NC(=O)C(c1ccccc1)c1ccccc1)C(Cl)(Cl)Cl (centres undefined),-0.1%,?,?,5.8µM*,?,i
Cc1ccc(C)c(-c2nc(Cn3c(=O)cc(-c4ccccc4)c4c(C)nn(C)c43)c(C)o2)c1,/,/,/,/,i,i
O=C(COCc1cc(-c2cccs2)on1)NCc1ccc(Cl)cc1,/,/,/,/,i,i
Fc1ccc(N2CCN(c3nc(-c4ccco4)cc(C(F)(F)F)n3)CC2)cc1,-9.1%,-25.3%,?,-24.0%,i,i
COc1ccc(Cc2c(-c3cccc(Br)c3)nc3c(C)cc(Br)cn23)c(C)c1,/,-12.4%,/,-0.8%,i,i
CC(C)(C)c1ccc(NC(=O)NC2CCCc3ccccc32)cc1 (centres undefined),?,?,?,?,?,20.6µM*
COCc1cccc(-c2csc(C(C)(NC(C)=O)c3ccc(OC)cc3)n2)c1 (centres undefined),/,-1.7%,/,14.7%,i,i
O=C(COC(=O)c1ccco1)Nc1cccc(S(=O)(=O)N2CCOCC2)c1,/,-0.5%,/,10.9%,i,i
COc1cccc(CNC(=O)Nc2ccc3c(c2)N(C)C(=O)c2ccccc2S3)c1,/,/,/,/,?,i
O=C(CNc1ccc2ccccc2c1)NNC1=NCCC1,-4.6%,-0.5%,-12.2%,-0.2%,i,i
CCc1nnc(NC(=O)CSc2nc(-c3ccc(F)cc3)cc(-c3ccccc3)c2C#N)s1,9.7%,0.3%,11.6µM*,4.3%,i,i
Cc1cc(C(=O)CCl)c(C)n1Cc1ccco1,?,?,?,?,i,i
CN(C)CCNc1nc(-c2ccco2)c2c(c1C#N)CC(C)(C)OC2,19.1%,-13.1%,11.2%,-9.0%,i,i
COC(=O)c1sc2ccccc2c1-n1cccc1C(=O)C(=O)Nc1ccc(OC)cc1,-5.2%,-23.3%,28.3%,-10.0%[9.24 µM],5.8µM*,8.2µM*
Cc1ccc(NS(=O)(=O)c2cc(C(=O)NCCSc3ccc(C)cc3)ccc2C)cc1,15.7%,?,25.5%,?,i,16.4µM*
O=[N+]([O-])c1ccc(N/N=C2/CCCCC2c2ccccn2)cc1 (centres undefined),-10.9%,14.3%,-3.0%,0.92µM*,?,i
CCOc1cc(CNC(=O)c2ccc(C)c(NC(=O)c3nsc4ccccc34)c2)ccc1OC,/,/,/,/,i,i
CCCNC(=O)C1(C)CCN(C(=O)c2ccc3c(c2)CCO3)C1 (centres undefined),/,19.6%,/,25.0%,i,i
Cc1[nH]c2ccccc2c1/C=N/NC(=O)c1cc(-c2ccncc2)nc2ccccc12,13µM*,?,?,4.61µM*,?,i
C=CCSc1cc(C)nc2c(-c3ccccc3)c(C)nn12,?,?,?,?,?,7.31µM*
SMILES,SW480 rereplic,HT1080NT lethal,MCF10A rereplic,HT1080 IDH1KD tx,KB-3-1 cytotox,KB-V1 cytotox
COc1cc2c(cc1OC)C(C)N(C(=O)c1cc(C)on1)CC2 (centres undefined),0.731µM*,?,1.3µM*,1.46µM*,?,4.61µM*
COc1ccc(C)cc1NC(=O)c1nnn(Cc2cccc(Br)c2)c1N,/,/,/,/,?,i
COc1ccc(/C=C2\CCC(C3CCCC3)C2=O)cc1Cn1cccn1 (centres undefined),28.5%,-1.1%,54.0%,-7.6%,i,23.1µM*
CC(C)c1nnc(NC(=O)C2CCN(c3cnccn3)CC2)s1,-0.8%,-0.5%,-1.2%,-1.1%,i,23.1µM*
COCCn1nnnc1C(c1cc2cc(C)cc(C)c2[nH]c1=O)N1CCN(c2ccccc2F)CC1 (centres undefined),0.9%,3.7%,1.9%,-2.6%,i,23.1µM*
Cc1ccc(CCNS(=O)(=O)c2ccc3c(c2)CCN3C(=O)CCC(=O)O)cc1,/,/,/,/,i,i
O=C(CCc1ccc(S(=O)(=O)NCCc2ccccc2)cc1)Nc1ccc2c(c1)OCCO2,?,0.7%,?,-1.8%,i,20.6µM*
CCOC(=O)c1cccc(NC(=O)c2cc(C)nc3c2c(C)nn3-c2ccc(C)cc2)c1,/,/,/,/,i,i
COc1cccc(N2C(N)=NC(N)=NC2(C)C)c1,-0.9%,6.51µM*,?,2.31µM*,?,i
COc1ccc(N=C2NC(=O)/C(=C/c3ccc(O)c(OC)c3)S2)cc1,23.1µM*,-16.4%,?,2.5%,?,?
C[n+]1c(/C=C/c2ccc(O)cc2)ccc2ccccc21,-0.9%,-6.7%,-0.7%,-5.4%,?,?
CN(C)c1ccc(/C=C/c2ccnc3ccccc23)cc1N,/,/,/,/,i,i
CCN(CC)CCCN1C(=O)C(O)=C(C(=O)c2cc3cccc(OC)c3o2)C1c1ccncc1 (centres undefined),-2.0%,-3.5%,?,-1.0%,i,i
COc1cccc(NC(=O)N2CCN(c3nc(-c4cccc(OC)c4)cs3)CC2)c1,?,-2.7%,15.6%,-26.8%,?,16.4µM*
Cc1ccc(S(=O)(=O)c2cc3c(=O)n4ccccc4nc3n(CCc3ccccc3)c2=N)cc1,?,8.0%,?,5.6%,i,i
Cc1ccc(Cl)cc1N1CCN(C(=O)c2ccc(NS(=O)(=O)c3c(C)noc3C)cc2)CC1,?,-20.6%,14.6µM*,-25.0%,i,i
CCOC(=O)c1ccc(N2C(=O)c3n[nH]c(C)c3C2c2ccc(OCC)cc2)cc1 (centres undefined),/,/,/,/,23.1µM*,?
NC(C(=O)O)C1ON=C(Cl)C1O (centres undefined),?,20.6µM*,0.4%,?,0.326µM*,1.64µM*
CCOC(=O)c1cccc(N2C(N)=NC(N)=NC2(C)C)c1,-2.3%,?,6.7%,?,?,?
